Bioassay records as filed in PubChem BioAssay.
aSyn UTR act = Activators working through SNCA 5'UTR binding (MLPCN) | alpha-synuclein 5'UTR reporter, activators screen | activity score, % (tested at 7.5 µM), hits read low | 300,000 compounds, 7.1% hits; in the data active = activity score below about -60%
An asterisk follows results filed as active. These entries were drawn from the full list.

How did Oc1ccccc1/C=N/N1CCN(c2ccccn2)CC1 do in these assays?
aSyn UTR act: -114.9*

Results for Cc1cc(NC(=O)CCl)n(-c2nc3ccccc3s2)n1 ?
aSyn UTR act: -77.0*

What do the screens show for `C/C(=N\NC(N)=S)C1=CCC2C3CC[C@H]4CC(O)CC[C@]4(C)C3CC[C@]12C` (stereo not given in full)?
aSyn UTR act: -94.6*

Results for COc1cc(C(=O)N/N=C/c2cn(Cc3ccccc3)c3ccccc23)ccc1O ?
aSyn UTR act: 57.2

What do the screens show for `Cc1[nH]n(C(N)=S)c(=O)c1N=Nc1cccc([N+](=O)[O-])c1C`?
aSyn UTR act: -163.8*

What do the screens show for `CCc1ccc(C(=O)NCc2cccs2)s1`?
aSyn UTR act: -62.6*

What do the screens show for `CCOC(=O)COc1ccccc1C1Nc2ccccc2C(=O)N1c1cccc(Cl)c1` (stereo not given)?
aSyn UTR act: -107.3*

What do the screens show for `CCNC(=S)/N=C(\N)Nc1nc(C)c2cc(C)ccc2n1`?
aSyn UTR act: -206.6*

Results for COc1ccc2[nH]cc(/C=C/C(=O)c3ccccc3)c2c1 ?
aSyn UTR act: -245.4*

What do the screens show for `COc1cc(NC(=O)c2cccc(Br)c2)nc(OC)n1`?
aSyn UTR act: -105.2*

How did O=C(/C=C/c1ccccc1)NCCc1c[nH]c2ccccc12 do in these assays?
aSyn UTR act: -111.2*

What do the screens show for `O=C(Nc1ccc2oc(-c3ccccc3)nc2c1)c1ccccc1F`?
aSyn UTR act: -257.3*

How did Cc1ccccc1-c1nnc(-c2ccccc2C)o1 do in these assays?
aSyn UTR act: -145.4*

How did CSc1nnc(-c2cc(-c3ccc(C)cc3)nc3ccccc23)o1 do in these assays?
aSyn UTR act: 57.0

What do the screens show for `CS(=O)(=O)c1ccc(Cl)c(NC(=O)CCl)c1`?
aSyn UTR act: -87.6*

What do the screens show for `Cc1ccc(S(=O)(=O)c2cc3ccccc3oc2=O)cc1`?
aSyn UTR act: -110.6*

How did c1ccc(CSc2ccc(-c3cccnc3)nn2)cc1 do in these assays?
aSyn UTR act: -116.7*

Results for CC(C)Sc1nnc(NC(=O)c2ccc3c(c2)OCO3)s1 ?
aSyn UTR act: -118.1*

Results for Cc1nc2c(C(=O)N3CCCCC3)cnn2c(C)c1Cc1ccccc1F ?
aSyn UTR act: -117.2*

Results for Cn1c(=O)n(/N=C/c2ccccc2)c2ccccc21 ?
aSyn UTR act: -106.7*

What do the screens show for `CCCCN1/C(=C/c2ccc3ccccc3[n+]2CC)Sc2ccccc21`?
aSyn UTR act: 80.2

What do the screens show for `CC1CCCCC1NC(=O)Cn1nnc2ccccc2c1=O` (stereo not given)?
aSyn UTR act: 60.9

How did Clc1ccccc1-c1ncc(-c2ccccc2)o1 do in these assays?
aSyn UTR act: -143.0*

What do the screens show for `O=C(CC1SC(N2CCCC2)=NC1=O)Nc1ccc(C(=O)Nc2ncccc2O)cc1` (stereo not given)?
aSyn UTR act: -266.3*

How did O=C(Nc1cc(Cl)ccc1O)c1cc(-c2ccco2)on1 do in these assays?
aSyn UTR act: -232.7*

How did Nc1[nH]n(-c2ccccc2)c(=O)c1N=Nc1ccc2ncsc2c1 do in these assays?
aSyn UTR act: -77.8*

How did Brc1csc(/C=N/Nc2nc3ccccc3s2)c1 do in these assays?
aSyn UTR act: -274.6*

Results for N/C(=N\OC(=O)c1cccc(Br)c1)c1ccccc1 ?
aSyn UTR act: -305.2*

How did CC(=O)c1ccc(NC(=S)NCCc2ccc(S(N)(=O)=O)cc2)cc1 do in these assays?
aSyn UTR act: -79.6*

What do the screens show for `CCOc1ccc(OCC(=O)NCCS(=O)(=O)N2CCN(c3ccc(F)cc3)CC2)cc1`?
aSyn UTR act: -71.7*

Results for NC(=NCc1ccco1)NC(=O)c1ccc(Cl)cc1 ?
aSyn UTR act: -127.7*

How did O=C(Nc1ccccc1)Nc1ccc(Br)c(Cl)c1 do in these assays?
aSyn UTR act: -126.0*

How did Nc1c(-c2ccc(Cl)cc2)cnc2c(-c3ccc(F)cc3)cnn12 do in these assays?
aSyn UTR act: -95.2*

How did O=C(NCc1ccccn1)c1cc(-c2ccccc2)on1 do in these assays?
aSyn UTR act: -78.6*

What do the screens show for `COC(=O)Cn1c(C)nc2c(sc3nc(C)cc(C)c32)c1=O`?
aSyn UTR act: -76.1*

How did O=c1[nH][nH]c(C(F)(F)F)c1C=Nc1ccc(Cl)cc1 do in these assays?
aSyn UTR act: -71.0*

Results for CC1OC(Nc2ccc(N=Nc3ccccc3)cc2)C(O)C(O)C1O (stereo not given) ?
aSyn UTR act: -63.2*

What do the screens show for `Cc1ccc(NC(=O)c2ccc(=O)[nH]n2)cc1C`?
aSyn UTR act: -102.5*

What do the screens show for `c1ccc2c(c1)NC1(CCCCC1)n1c-2nc2ccccc21`?
aSyn UTR act: -125.9*

How did CC1CCN(c2ccc(-c3cccs3)nn2)CC1 do in these assays?
aSyn UTR act: 101.5

What do the screens show for `CCCN1C/C(=C/c2ccc3c(c2)OCO3)C(=O)/C(=C/c2ccc3c(c2)OCO3)C1`?
aSyn UTR act: -105.4*

What do the screens show for `O=C(COC(=O)C1CC1)Nc1ccc(N=Nc2ccccc2)cc1`?
aSyn UTR act: -118.9*

Results for Nc1c(C(=O)Nc2ccccc2F)sc2nc(-c3cccnc3)ccc12 ?
aSyn UTR act: -88.1*

Results for O=C(COc1ccc(Br)cc1)Nc1ccc(-c2nnc(-c3ccco3)o2)cc1 ?
aSyn UTR act: -80.4*

Results for Cc1ocnc1C(=O)Nc1ccc(Cl)cc1 ?
aSyn UTR act: -166.9*

How did Fc1ccc(N2CCN(C3=Nc4cccc5cccc3c45)CC2)cc1 do in these assays?
aSyn UTR act: -173.5*

Results for Brc1ccc(-c2nc3ccccc3s2)s1 ?
aSyn UTR act: -114.5*

What do the screens show for `Cc1cc(C(=O)Nc2ccc(N3CCOCC3)c(Cl)c2)c(C)o1`?
aSyn UTR act: -179.6*

What do the screens show for `CN(C)/C=N/C(=S)Nc1ccc(Br)cc1F`?
aSyn UTR act: -108.4*

What do the screens show for `Cc1cccn2c(=O)c(C=Nc3ccc(Cl)cc3)c(NCCO)nc12`?
aSyn UTR act: -90.9*

What do the screens show for `Cc1[nH]c2ccccc2c1/C=C(\C#N)C(=O)NC1CC1`?
aSyn UTR act: -80.0*

What do the screens show for `COc1ccc(-c2csc(Nc3ncccn3)n2)cc1C`?
aSyn UTR act: -75.5*

What do the screens show for `CCOCCCn1c(SCc2nc3ccccc3s2)nc2ccccc2c1=O`?
aSyn UTR act: -77.6*

What do the screens show for `O=C(NC1CCCC1)c1cc(-c2ccccc2O)on1`?
aSyn UTR act: -77.4*

Results for CCn1cnc2cc(NCc3nc4ccccc4n3C)ccc21 ?
aSyn UTR act: -107.7*

Results for CCCC(C)C(=O)Nc1nc(C)c(-c2csc(Nc3cc(OC)ccc3OC)n2)s1 (stereo not given) ?
aSyn UTR act: 60.2

What do the screens show for `O=C(O)/C=C\C(=O)Nc1ccccc1C#Cc1ccc(Br)cc1`?
aSyn UTR act: -290.4*

How did COc1ccc(-c2csc(-n3ncc(C(=O)O)c3C(F)(F)F)n2)cc1 do in these assays?
aSyn UTR act: -76.3*

What do the screens show for `CCCc1nc2oc3c(NCc4ccccn4)ncnc3c2c2c1COC(C)(C)C2`?
aSyn UTR act: 53.0

What do the screens show for `Cc1cccnc1NC(=O)Nc1ccc(F)cc1`?
aSyn UTR act: -144.1*

What do the screens show for `Cc1cc(C(=O)NCCC2=CCCCC2)ccc1[N+](=O)[O-]`?
aSyn UTR act: -121.1*

Results for CC(C)(C)Cc1nnc(NC(=O)c2ccco2)s1 ?
aSyn UTR act: -77.1*

How did COc1ccc(NC(=S)NC(=O)/C=C/c2ccco2)cc1 do in these assays?
aSyn UTR act: -91.2*

What do the screens show for `COc1ccc(NC(=O)C(=S)NC2CCCCC2)cc1`?
aSyn UTR act: -125.0*

How did CN(C)CCN(C(=O)c1ccc2c(c1)OCCO2)c1nc2c(Cl)cccc2s1 do in these assays?
aSyn UTR act: -96.8*
